The list is not random: actives were taken first. Their share in the collection is about 19%.
TDP1 cell noCPT: qHTS for Inhibitors of human tyrosyl-DNA phosphodiesterase 1 (TDP1): qHTS in cells in absence of CPT; DT40 Tdp1-/- hTDP1 cells, no CPT, ATP luminescence, 48 h; Potency, µM (titrated, usually from 46.2 µM), inactives show top-dose activity change, negative = growth inhibition, usual class: inhibitors; 420,000 compounds, 15% hits; AID 686978, 2013; note: potency is the fitted concentration of half-maximal effect; nearly all actives have a fitted effect of over 55% in size
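Chicken DT40 Tdp1-/- cells stably complemented with human TDP1 were seeded at 400 cells/well with DMSO in place of 20 nM camptothecin. After compound pinning, cells grew at least 48 hr at 37 °C; viability read by CellTiter-Glo luminescence.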
TDP1 cell CPT: growth inhibition of DT40 Tdp1-/-;hTDP1 cells with camptothecin (screen for TDP1 inhibitors); chicken DT40 Tdp1-/-;hTDP1 cells + 20 nM CPT, ATP luminescence, 48 h; Potency, µM (doses to about 46.2 µM), for inactives: at the highest dose activity change, negative = growth inhibition, hits mostly inhibitors; 420,000 compounds, 12% hits; note: potency is the fitted concentration of half-maximal effect; nearly all actives have a fitted effect of over 55% in size
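Chicken DT40 Tdp1-/- cells stably complemented with human TDP1 were seeded at 400 cells/well in medium containing 20 nM camptothecin, exposed to pin-transferred compounds, and grown at 37 °C for at least 48 hr. Viability was read as ATP luminescence.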
IL-1B inflam inh: inflammasome signaling inhibition, IL-1 beta readout. THP-1 LPS/ATP IL-1B secretion, AlphaLISA, 16 h; stronger effect = lower value. activity change, % at 57.5 µM. 360,000 compounds, 4.7% hits; in the data active = activity change below about -50%; inconclusive = mostly about -30% to -49%
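Secreted IL-1B measured by AlphaLISA bead assay after 16 h compound exposure of THP-1 cells; compounds (final up to 57.5 uM) added 1 h before LPS (250 ng/mL) and ATP (1.25 mM) stimulation; lower signal means less secretion.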
HT1080 IDH1KD tx: kills HT-1080 cells with IDH1 knockdown. HT-1080 IDH1 knockdown viability, ATP luminescence, 48 h. Potency, µM (doses to about 46.1 µM), for the others: at the highest dose activity, negative = toxicity, hits mostly cytotoxic. 360,000 compounds, 2% hits. AID 686971;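 note: potency is the fitted concentration of half-maximal effect; 0% = DMSO wells and -100% = cell-free medium wells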
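Cytotoxicity counter-line: IDH1KD HT-1080, 48 h, CellTiter-Glo. Curves classed by r2, magnitude and activity.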
HT1080NT lethal: kills 2HG-producing HT-1080-NT fibrosarcoma cells; HT-1080-NT fibrosarcoma viability, CellTiter-Glo ATP luminescence, 48 h; Potency, µM (series often up to 46.1 µM), without a hit: at the top dose activity, negative = less viability, usual class: cytotoxic; 360,000 compounds, 1.6% hits;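 note: NT is the 2HG producing partner of a matched IDH1 knockdown line; potency is the fitted concentration of half-maximal effect; 0% = DMSO-treated cells and -100% = media-only wells without cells; nearly all actives have a fitted effect of over 55% in size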
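A 48-hour cytotoxicity screen used HT-1080-NT cells plated 2 hours before compound delivery. ATP-based CellTiter-Glo luminescence measured viability, normalized to DMSO and no-cell controls.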
The depositor's hits bear a star; ? = inconclusive; / = no result shown. Unless noted, calls come from the whole dose curve; as a rule, active = well fitted curve in the direction sought with a large enough effect; inconclusive = small, poorly fitted or top-dose-only effect, or another doubt; inactive = no such curve, though single readings can be large; an effect the other way counts as inactive or inconclusive. Unless noted, % is set by controls: 0 for no effect and ±100 for the full control effect.

SMILES	TDP1 cell noCPT	TDP1 cell CPT	IL-1B inflam inh	HT1080 IDH1KD tx	HT1080NT lethal
COc1ccc(Cc2nc3ccc(C(=O)N(C)Cc4nccn4C)cc3o2)cc1	-23.4%	-6.7%	12.5	5.8%	5.5%
CCc1ccc(C2c3[nH]c4ccccc4c3CCN2C(=O)CN2CCN(CC)CC2)cc1 (centres undefined)	25.9µM*	?	-72.3*	?	23.1µM*
Cc1ccccc1S(=O)(=O)NCc1ccc(N2CCN(C)CC2)cc1	?	?	15.8	14.5%	?
COc1ccc(CNC(=O)CCCn2nc(C)c3c(C)n(-c4ccc(C)cc4)nc3c2=O)cc1	9.2µM*	?	-0.4	13.9%	7.0%
Cc1ccccc1Nc1ccc(S(=O)(=O)N2CCOCC2)cc1[N+](=O)[O-]	?	?	?	-10.0%	-3.3%
COc1cccc(N2CCN(c3ccc(S(=O)(=O)N4CCN(C)CC4)cc3[N+](=O)[O-])CC2)c1	?	?	-5.4	-5.5%	-4.9%
Cc1ccccc1NC(=O)c1nc(SCc2ccccc2F)ncc1Cl	-28.8%	?	/	/	/
COc1ccc(NC(=O)Cn2c(=O)oc3cc(S(=O)(=O)N4CCCCCC4)ccc32)cc1OC	13µM*	16.4µM*	/	/	/
CN(C)c1ccc(/C=C2\C(=O)/C(=C/c3ccc(N(C)C)cc3)c3ccccc32)cc1	7.08µM*	?	/	/	/
Cc1cc(C)c2c(-n3cccc3)c(C(=O)NNS(=O)(=O)c3ccc(Br)cc3)sc2n1	-16.0%	1.6%	16.1	-18.2%	-8.0%
O=C(Nc1cccc(F)c1)C1CCN(C(=O)c2ccccc2Cl)CC1	-28.8%	-6.7%	0.6	3.0%	1.5%
O=C(Nc1ccc(S(=O)(=O)N2CCCC2)cc1)c1ccccc1	23.1µM*	-28.2%	-24.2	-5.1%	-12.7%
CCCCCN1CC(=O)N2[C@@H](Cc3c([nH]c4ccccc34)C2(C)C)C1=O	?	?	35.1	-5.6%	-3.1%
COc1ccc(CCN(C)CCCC(C#N)(c2cc(OC)c(OC)c(OC)c2)C(C)C)cc1OC (centres undefined)	20.6µM*	?	-24.1	-14.8%	1.0%
CCOC(=O)C1CCCN(S(=O)(=O)c2ccc(-c3cc(C)no3)s2)C1 (centres undefined)	-12.9%	?	4.8	-6.4%	-10.1%
O=[N+]([O-])c1cc(-c2csc(NCCc3nc4cc(Cl)c(N5CCCCC5)cc4n3CCCO)n2)ccc1Cl	16.4µM*	?	5.8	-21.4%	-20.8%
Cc1ccc2c(c1)N(CC(=O)NCC1CCCO1)C(=O)C(C(C)C)O2 (centres undefined)	-31.0%	6.6%	-5.6	3.3%	-2.8%
CCN(CC)c1ccc(NC(=O)c2ccccc2Br)cc1S(=O)(=O)Nc1ccccc1OC	10.3µM*	11.6µM*	-60.5*	1.6%	0.5%
OC[C@H]1O[C@@H](n2cnc3c(NCc4ccco4)ncnc32)[C@H](O)[C@@H]1O	2.06µM*	2.31µM*	73.5	6.51µM*	5.8µM*
O=[N+]([O-])c1ccccc1NC(=S)N/N=C/c1ccc(O)c(O)c1	?	?	24.6	?	?
CN(C)c1ccc(SC#N)cc1	-23.2%	-4.4%	-99.4*	-14.0%	-1.4%
Cc1cc(C)cc(NC(=O)CN(Cc2ccccc2)S(C)(=O)=O)c1	13µM*	?	0.3	-9.1%	-8.1%
COc1ccc2c(c1)C(CC(C)=O)N(c1ccc(-c3cccs3)cc1)C(c1ccsc1)=C2 (centres undefined)	4.61µM*	3.66µM*	-0.9	-14.7%	-14.3%
COc1ccc(-c2csc(N(CCCN(C)C)C(=O)c3ccc(C(C)(C)C)cc3)n2)cc1	?	?	-80.4*	16.4µM*	?
CCc1ccccc1NC(=O)CNC(=O)CCC(=O)c1cc(C)sc1C	?	?	4.2	1.8%	8.2%
SMILES	TDP1 cell noCPT	TDP1 cell CPT	IL-1B inflam inh	HT1080 IDH1KD tx	HT1080NT lethal
CC(C)CCOc1cccc(OCC(=O)O)c1	-1.1%	-8.3%	19.7	4.4%	4.5%
Cc1cc(C(=O)Nc2ccc(Cl)cc2)c2c(C)nn(-c3ccccc3)c2n1	?	9.2µM*	/	/	/
CCCNS(=O)(=O)c1ccc(OCC(=O)NCc2ccc3c(c2)OCO3)cc1	-21.0%	2.9%	6.9	-7.8%	-9.3%
Cc1ccc(C)c(CS(=O)(=O)c2cn(CC(=O)N(C(C)C)C(C)C)c3ccccc23)c1	11.6µM*	14.6µM*	/	/	/
O=C(Nc1nnc(-c2ccc3c(c2)CCCC3)o1)c1ccccc1	5.8µM*	5.17µM*	110.2	?	?
COCCNc1nc2c(-c3cccc(C(F)(F)F)c3)nnn2c2ccccc12	-20.8%	2.2%	39.2	13.3%	14.8%
O=C(CCl)N1CCCC1c1ccc2c(c1)OCCO2 (centres undefined)	1.16µM*	0.731µM*	-102.5*	18.4µM*	23.1µM*
C=C1CCN([C@@H](CC(C)C)C(=O)NCCC(C)C)S(=O)(=O)c2ccccc21	23.1µM*	?	20.9	-6.3%	-1.8%
Cc1ccc(S(=O)(=O)N2c3ccccc3-c3c(ssc3=S)C2(C)C)cc1	?	?	-5.5	?	-3.4%
COC(=O)c1ccc(N=NN2CCCCCC2)cc1	2.1%	0.6%	-63.4*	-1.0%	-6.4%
OCCN1CCN(CC#CCn2c3ccccc3c3ccccc32)CC1	?	?	-3.8	?	20.6µM*
COc1cc(OC)cc(C2=Cc3ccc(OC)cc3C(CC(C)=O)N2c2ccc(-c3cncnc3)cc2)c1 (centres undefined)	?	8.2µM*	-15.1	-8.3%	-14.8%
Cc1ccc(CC(=S)N2CCOCC2)cc1	-20.0%	-0.7%	17.0	22.6%	16.2%
Cc1nn(-c2ccccc2)c2nc(=O)n(-c3ccccc3)cc12	7.31µM*	8.2µM*	-7.1	?	-0.8%
COc1ccc(-c2nnc3ccc(SCC(=O)N4CCCC4)nn23)cc1	?	?	-19.1	2.9%	10.7%
CC(Nc1nc(-c2ccc(F)cc2)cs1)c1nc2cc(Cl)c(Cl)cc2n1CCOCCO (centres undefined)	20.6µM*	23.1µM*	0.0	-23.1%	?
Cc1nnc(SCCn2c(N3CCN(Cc4ccccc4)CC3)nc3c2c(=O)[nH]c(=O)n3C)s1	-20.4%	-4.2%	15.0	1.6%	-4.4%
Cc1cc(C)n(-c2cc(C(C)(C)C)nc3c(-c4ccccc4)cnn23)n1	?	-21.1%	/	?	?
Cc1[nH]c2ccccc2c1/C=N/NC(N)=S	6.6%	-5.4%	-17.6	23.0%	7.4%
